Bioassay records from PubChem.
An excerpt weighted towards active compounds, which were near 1.7% of everything screened.
GLP1R ag – agonists of human GLP-1 receptor. P43220. HEK293 GLP-1R CRE-luciferase, luminescence, 4-6 h; cells express a hypersensitive GLP-1R form. Potency, µM (titrated, usually from 45.6 µM), for inactives: top-dose activation, usual class: activators. actives 0.007% (n = 380,000); note: % of control where 0% means no effect
Target sequence (P43220 whole entry, looked up): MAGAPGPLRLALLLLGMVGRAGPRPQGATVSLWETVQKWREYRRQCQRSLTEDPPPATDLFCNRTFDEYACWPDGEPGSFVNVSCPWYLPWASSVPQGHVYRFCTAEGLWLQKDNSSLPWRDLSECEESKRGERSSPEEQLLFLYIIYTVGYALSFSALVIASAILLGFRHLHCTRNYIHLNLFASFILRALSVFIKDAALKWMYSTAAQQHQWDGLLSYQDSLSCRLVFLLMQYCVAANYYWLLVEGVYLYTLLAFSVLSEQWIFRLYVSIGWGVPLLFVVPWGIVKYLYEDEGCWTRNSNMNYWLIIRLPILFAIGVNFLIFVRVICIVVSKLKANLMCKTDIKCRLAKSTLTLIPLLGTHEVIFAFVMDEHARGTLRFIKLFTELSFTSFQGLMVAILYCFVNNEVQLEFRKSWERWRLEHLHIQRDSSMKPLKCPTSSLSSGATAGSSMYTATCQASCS
HEK293 tox – cytotoxicity counter-screen for GLP-1 receptor inverse agonists | actives 0.13% (n = 410,000) | AID 624418 | Potency, µM (highest dose often 38.3 µM), inactives show top-dose activity change, negative = inhibition, hits mostly inhibitors | HEK293 cAMP-luciferase reporter cells, luminescence, 24 h;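 note: loss of luciferase light is scored as toxicity; % is set by controls: 0 for no effect and ±100 for the full control effect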
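Luminescence readout: signal drop marks cytotoxicity. Plated cells grew 12 h at 37 °C, 5% CO2, received 23 nL compound for 24 h, then got luciferase reagent, read after 12 min at RT.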
GLP1R inv ag – acts as inverse agonist at human GLP-1 receptor; actives 1.6% (n = 410,000); P43220; Potency, µM (titrated, usually from 38.3 µM), without a hit: at the top dose activity change, negative = inhibition, actives largely listed as inhibitors; HEK293 GLP-1R CRE-luciferase, luminescence, 24 h; GLP-1R form is constitutively active; note: % is set by controls: 0 for no effect and ±100 for the full control effect; nearly all actives have a fitted effect of over 55% in size
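Seeding at 200 cells/uL, 12 h culture, 24 hr compound treatment, then luciferase reagent and a luminescence read; cells are HEK293 stably expressing a constitutively active GLP-1R plus cAMP-responsive luciferase.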
Active calls of the source: *. Calls come from the whole dose curve; as a rule, active = well fitted curve in the direction sought with a large enough effect; inconclusive = small, poorly fitted or top-dose-only effect, or another doubt; inactive = no such curve, though single readings can be large; an effect the other way counts as inactive or inconclusive. Potency is the fitted concentration of half-maximal effect.

`Cc1cc(C)c(CN2CCN(C(=O)Cn3cnc4c(NCc5ccccc5)ncnc43)CC2)c(C)c1` gave GLP1R ag 1%, HEK293 tox -3% and GLP1R inv ag 8.9µM*.
`COc1ccc(CNC(=O)Cc2c(C)c3cc4c(C)coc4cc3oc2=O)cc1OC` gave HEK293 tox -14% and GLP1R inv ag 1%.
For Cc1[nH]c2ccc(C(=O)OC(C)C(=O)NCc3ccccc3)cc2c1C (stereo not given) the results were GLP1R ag 9%, HEK293 tox inconclusive and GLP1R inv ag inconclusive.
For CCOC(=O)c1cc(-c2ccccc2)n(-c2cccc(C(=O)Nc3cccc(F)c3)c2)c1C the results were HEK293 tox -19% and GLP1R inv ag inconclusive.
`CCOC(=O)c1c(-c2ccccc2)csc1NC(=O)c1nc(S(=O)(=O)CC)ncc1Cl` gave HEK293 tox 0% and GLP1R inv ag 16%.
Cc1ccc(S(=O)(=O)N(CC(=O)NCC2CCCO2)Cc2cccc(C)c2)cc1 (stereo not given) was read as GLP1R ag -4%, HEK293 tox 3% and GLP1R inv ag -22%.
Screening CC(=O)NC(c1ccc(F)c(F)c1)c1nc(-c2cccc(C(=O)O)c2)cs1 (stereo not given) returned GLP1R ag -1%, HEK293 tox 2% and GLP1R inv ag 32%.
For COc1ccc(NC(=O)Nc2ccc(F)cc2)cn1 the results were GLP1R ag 3%, HEK293 tox -24% and GLP1R inv ag -1%.
Screening CCN(CC)CCNC(=O)c1ccc2c(c1NCCO)C(=O)c1ccccc1C2=O returned GLP1R ag -7%, HEK293 tox 5µM* and GLP1R inv ag inconclusive.
Screening O=C(OCc1ccccc1)/C(=C/c1cccc(Br)c1)NC(=O)c1ccco1 returned GLP1R ag -3%, HEK293 tox 12% and GLP1R inv ag 10µM*.
For Cc1cc2cc(CCNC(=O)C(C)C)c(=O)[nH]c2cc1C the results were GLP1R ag -7%, HEK293 tox 4% and GLP1R inv ag -2%.
Screening O=C(Nc1cccc(F)c1)c1cccnc1NCCc1ccccc1 returned GLP1R ag 17%, HEK293 tox -4% and GLP1R inv ag 10µM*.
Cc1ccc(Cc2c(-c3ccc(Cl)cc3)nc3ccc(Cl)cn23)cc1 was read as GLP1R ag -6%, HEK293 tox -27% and GLP1R inv ag inconclusive.
Screening CCOC(=O)c1ccccc1NC(=O)CN1C(=O)CC(c2ccccc2)Sc2ccccc21 (stereo not given) returned GLP1R ag 17%, HEK293 tox 3% and GLP1R inv ag 10µM*.
CCOc1ccc(S(=O)(=O)NCCC(=O)Nc2cccc(C(=O)OC)c2)cc1 was read as GLP1R ag 6%, HEK293 tox 0% and GLP1R inv ag -17%.
For COCn1c(-c2ccc(OC)cc2)nc2ccccc21 the results were GLP1R ag -1%, HEK293 tox -16% and GLP1R inv ag inconclusive.
Screening O=C(CN1C(=O)CCc2cc(S(=O)(=O)N3CCOCC3)ccc21)NCc1ccccc1 returned HEK293 tox -25% and GLP1R inv ag -71%.
`[O-]/C(=C(\C(=S)Nc1ccc(SC(F)F)cc1)[n+]1cccc(CO)c1)c1ccc(Cl)s1` gave GLP1R ag 10%, HEK293 tox inconclusive and GLP1R inv ag 5µM*.
Cc1ccc(N2CCN(CC(O)COc3cccc4ccccc34)CC2)cc1 (stereo not given) was read as GLP1R ag -6%, HEK293 tox inconclusive and GLP1R inv ag 11µM*.
`CCOC(=O)c1c(C)[nH]c(C(=O)N(C)CC(=O)Nc2ccc(OC)cc2)c1C` gave GLP1R ag -4%, HEK293 tox 1% and GLP1R inv ag -4%.
`CC1(C)C([N+](=O)[O-])C(c2ccc(F)cc2)NC(c2ccc(F)cc2)C1[N+](=O)[O-]` (stereo not given) gave GLP1R ag -2%, HEK293 tox 25% and GLP1R inv ag 10µM*.
Screening COc1cc(/C=N/Nc2nc(Nc3ccc(C)cc3)nc(-n3nc(C)cc3C)n2)cc(OC)c1OC returned GLP1R ag 7%, HEK293 tox 4.5µM* and GLP1R inv ag inconclusive.
For CCN(c1ccccc1)S(=O)(=O)c1cc(C(=O)Nc2ccccc2Cl)ccc1F the results were GLP1R ag 5%, HEK293 tox 9% and GLP1R inv ag inconclusive.
`CCCCNC(=O)C[C@@H]1C[C@@]2(C(=O)OCC)CCCC=C2N(CCc2ccc(OC)c(OC)c2)C1=O` gave HEK293 tox -8% and GLP1R inv ag 1%.
For COc1ccc(-c2cc3ccccc3n2CC(O)CN2CCCCC2)cc1 (stereo not given) the results were GLP1R ag 0%, HEK293 tox 0% and GLP1R inv ag -5%.
`COc1ccc(NC(=O)c2cc(C3CC3)nc3c2c(C)nn3-c2ccccc2)cc1OC` gave HEK293 tox -3% and GLP1R inv ag 17%.
O=C(CSc1nc(-c2ccccc2)cc(C(F)(F)F)n1)c1cccc([N+](=O)[O-])c1 was read as GLP1R ag -2%, HEK293 tox -14% and GLP1R inv ag inconclusive.
Screening Cc1cc(C)cc(NC(=O)c2sc3nc[nH]c(=O)c3c2C)c1 returned HEK293 tox -16% and GLP1R inv ag -17%.
C=CCc1cc(Cl)ccc1OCCOCCNC(C)(C)C was read as GLP1R ag -6%, HEK293 tox 19% and GLP1R inv ag inconclusive.
`CC(C)CSc1nc(N2CCOCC2)c2c(c1C#N)CC(C)(C)SC2` gave GLP1R ag 3%, HEK293 tox 24% and GLP1R inv ag inconclusive.
O=C(Cc1c[nH]c2ccccc12)N1CCN(S(=O)(=O)c2ccc(F)cc2)CC1 was read as GLP1R ag 1%, HEK293 tox -6% and GLP1R inv ag -15%.
Cc1cc(C)nc(/N=C(\N)N(Cc2ccccc2)Cc2ccccc2)n1 was read as GLP1R ag 12%, HEK293 tox inconclusive and GLP1R inv ag inconclusive.
O=C(NCc1ccc(F)cc1)N1CCN(C(=O)c2ccccc2)CC1 was read as GLP1R ag -1%, HEK293 tox -6% and GLP1R inv ag 10%.
`COc1ccccc1NS(=O)(=O)c1cccc(NC(=O)Nc2ccc(Cl)cc2)c1` gave GLP1R ag 4%, HEK293 tox inconclusive and GLP1R inv ag inconclusive.
For O=C(NCCC1=CCCCC1)c1ccc(Cl)c(S(=O)(=O)Nc2ccccc2)c1 the results were GLP1R ag 4%, HEK293 tox -5% and GLP1R inv ag inconclusive.
CC(CCc1ccccc1)NC(=O)CNc1cccc([N+](=O)[O-])c1 (stereo not given) was read as GLP1R ag 10%, HEK293 tox -10% and GLP1R inv ag 10µM*.
NNC(=O)CSc1cccc2cccnc12 was read as GLP1R ag 16%, HEK293 tox 4% and GLP1R inv ag 26%.
`FC(F)(F)c1cc(Nc2ccccc2)nc(-c2ccccn2)n1` gave GLP1R ag 14%, HEK293 tox inconclusive and GLP1R inv ag 3.5µM*.
Screening Cc1ccc(NC(=O)C2CCCN2S(=O)(=O)c2cccc3nsnc23)cc1Cl (stereo not given) returned HEK293 tox -14% and GLP1R inv ag inconclusive.
Screening Cc1ccc(Cn2c(/C=C/c3ccco3)nc3ccccc32)cc1 returned GLP1R ag 7%, HEK293 tox -11% and GLP1R inv ag 11µM*.
